Source: PubChem
A selection: hits, their analogues and other compounds. The true share with any hit is near 1.8%.
PfHsp40 rescue: compounds rescuing yeast from Plasmodium falciparum HSP40 toxicity; S. cerevisiae expressing PfHsp40, growth rescue, ATP luminescence; growth rescue, % at 12.5 µM; 340,000 compounds, 0.68% hits; in the data active = growth rescue above about 28%, passing the limit was not always enough; inconclusive = no clear call, values can overlap the other calls;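 note: yeast W303a lacking pdr1 and pdr3 grown in galactose medium; growth measured after three days at 30 °C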
SSB-PriA inh: inhibitors of Klebsiella pneumoniae PriA binding to SSB C-terminal tail; AlphaScreen SSBct-PriA binding, biotinylated peptide; inhibition, % at 33 µM; 430,000 compounds, 0.6% hits; AID 1272365; in the data active = inhibition mostly above about 37%, no sharp cut-off; inactive = mostly below about 20%;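 note: plate controls were negative control peptide for no effect and reference peptide for full effect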
PrPC TRFRET: cell surface PrPC inhibition, primary TR-FRET screen; 370,000 compounds, 0.43% hits; inhibition, % at 13.8 µM; TR-FRET read-out; in the data active = inhibition above about 24%; note: 0% = median of the test wells and 100% = reference compound wells
PrP UTR inh: suppresses PrP 5' UTR mRNA reporter expression. cell-based PrP 5' UTR mRNA reporter, plate reader. inhibition, % (no concentration beside the values). 340,000 compounds, 0.35% hits; in the data active = inhibition above about 52%; note: 0 = median of the neutral control wells
MazF activator: increases E. coli MazEF RNase cleavage of RNA; P0AE70; FAM/BHQ RNA-DNA oligo cleavage fluorescence, 5 h; activation, % at 20 µM; 350,000 compounds, 0.32% hits; in the data active = activation above about 50%
Target sequence (P0AE70 whole entry, looked up): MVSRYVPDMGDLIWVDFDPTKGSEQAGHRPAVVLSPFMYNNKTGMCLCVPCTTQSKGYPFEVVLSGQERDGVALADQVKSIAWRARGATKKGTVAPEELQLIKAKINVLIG
* hit, by the source's call; ? = inconclusive; · = no result given; + = active, no number; ! = not active in a repeat.

SMILES	PfHsp40 rescue	SSB-PriA inh	PrPC TRFRET	PrP UTR inh	MazF activator
Cn1c(-c2ccccc2)c(Cn2c(=S)sc3ccccc32)c2ccccc21	·	9	·	·	·
COc1ccc(CSCCc2n[nH]c(=S)n2-c2ccccc2)cc1	1	4	9	-8	17
COc1cccc(-c2sc3ccc(OC)cc3c2-c2cc(F)cc(OC)c2)c1	0	1	1	-22	-8
COc1cc(/C=N/NC(=O)CSc2cccc3cccnc23)cc(OC)c1OC	·	+	·	·	·
CC1=CC2OC3CC4OC(=O)/C=C/C=C/C(=O)OCCC(C)C(O)C(=O)OCC2(CC1O)C4(C)C31CO1 (centres undefined)	·	-6	·	·	·
COc1ccccc1C(=O)NCCC(=O)N1CCN(c2ccc(C(F)(F)F)cn2)CC1	-1	-7	5	-1	1
COc1cc(/C=N/NC(=Nc2ccc(C)cc2)c2nc3ccccc3s2)ccc1O	-1	·	4	77*	-3
CN(C)c1ccc(/C=C/c2nc3ccccc3c(=O)[nH]2)cc1	0	5	4	60*	-105
Cc1cc(NC(=O)c2cccc(Br)c2)n[nH]1	2	-6	11	-50	6
CCCN1CCCc2cc(CCNC(=O)c3cccc(Cl)c3)ccc21	·	48	·	·	·
O=S1(=O)Nc2c(ccc3cccnc23)-c2ccccc21	19	97*	·	24	-5
Cc1ccccc1NC(=S)NN=C1CC(C)(C)Oc2ccc(O)cc21	·	47*	·	·	·
COc1ccc(-c2cccc(C(=O)Nc3ccccc3C)c2)cc1	0	-2	2	-14	4
O=[N+]([O-])c1cccc(-c2nc(-c3cccs3)c(-c3cccs3)[nH]2)c1	0	-17	-5	8	111*
CC(NC(=O)Nc1nnc(C(F)(F)F)s1)(C(F)(F)F)C(F)(F)F	-2	-9	57*	-21	7
CCCN1CCN(CCCNC(=O)c2ccc3nc(N4CCCCC4)sc3c2)CC1	1	100*	4	-55	4
CC(=NNC(=O)c1ccccc1Cl)c1c(O)n(C2CCCCC2)c(=O)[nH]c1=O	·	-7	·	·	·
CC[N+](CC)(CC)C/C(N)=N/O	1	·	-4	-19	-1
CC(=O)c1cccc(NC(=O)COC(=O)COc2ccccc2C)c1	1	-3	1	-3	5
CN(C)CCCOC(=O)C1c2ccccc2Oc2ccccc21	44*	-15	-10	-14	7
Cc1c(NC(=O)c2cccc3c2-c2ccccc2C3=O)c(=O)n(-c2ccccc2)n1C	·	-6	·	·	·
COc1ccc(/C=C/c2nc3sc4c(c3c(=O)o2)CCC4)cc1	2	-6	3	-37	+
C[n+]1c2cc(N)ccc2cc2ccc(N)cc21	228*	13	4	-25	·
CC(=O)Nc1ccc(S(=O)(=O)N(C)CC(=O)Nc2ccccc2N2CCCC2)cc1	0	-4	2	-13	3
O=[N+]([O-])c1ccc(O)c(C=Nc2cccc3ccccc23)c1	-1	11	0	-30	5
SMILES	PfHsp40 rescue	SSB-PriA inh	PrPC TRFRET	PrP UTR inh	MazF activator
C[C@@H](OC(=O)N1CCCCC1)[C@H]1O[C@]2(C)CCCC[C@H]1O2	0	-3	4	-15	8
CCC(=O)NNC(=S)NC(=O)c1ccc(C)cc1	69*	-8	-4	-46	-18
CC(=O)Nc1ccc2c(c1)Cc1cc(N3C(=O)C=CC3=O)ccc1-2	668*	-4	0	-16	3
O=C(NCCO)c1cccc(-c2cc(Nc3ccc(OC(F)(F)F)cc3)ncn2)c1	·	·	-3	·	·
CNC(=O)COC(=O)c1ccccc1Oc1ccccc1	0	-5	2	-14	-10
O=C(c1ccc(Br)cc1)c1ccc(N2CCOCC2)c([N+](=O)[O-])c1	·	82*	·	·	·
C=C1C[C@@]23CCC4[C@@](C)(CCC[C@@]4(C)C(=O)O)C2CC[C@]1(O)C3 (some centres undefined)	6	-1	4	-22	2
O=C(NN=Cc1cc(Cl)ccc1O)c1ccncc1	·	67*	·	·	·
CC(=O)c1ccc(OCc2cc(C(=O)N(C)Cc3ncc(C)[nH]3)no2)cc1	-1	-6	-1	-18	6
CCN(CC)c1ccc(C=NNC(=O)CN2CCCc3ccccc32)cc1	·	50*	·	·	·
COc1ccccc1C1=NNC(=Nc2cccc(S(=O)(=O)N(C)C)c2)SC1	0	43*	20	-31	-1
